Reference: ChEMBL document CHEMBL4513216, “Probing the Open Global Health Chemical Diversity Library for Multistage-Active Starting Points for Next-Generation Antimalarials” (ACS Infect Dis, 2020)
Screen size: about 69,000 compounds; about 8,600 (12%) showed an effect of 50% or more. Many of the other results were omitted from the sample, so strong results are more common in it than they were.

system: Plasmodium berghei; assay: Screen against P. berghei liver stage (PbLuc), transformed with Luciferase, at 10uM; assay type: functional, HepG2; details: tested at 10 uM

SMILES	INHIBITION
COCCC(=O)NCc1ccc(-c2ccccc2C(=O)O)cn1	5.23%
CCn1ccnc1CN1CCN(CC(O)CN2CCOCC2)CC1 (centres undefined)	12.415%
Cc1cc(-c2cnc(N3CCNC(=O)C3)nc2-c2ccc(C)o2)on1	35.8%
Cc1nn(C)c(C)c1CN1CCCC(c2ccc(C(=O)O)cc2)C1 (centres undefined)	6.88%
NCC(=O)N1CCCC(O)(CN2CCN(c3ccccc3)CC2)CC1 (centres undefined)	2.55%
COc1ccc(C(NC(=O)NCc2nnc3n2CCC3)C2CC2)cc1 (centres undefined)	50.4%
Cc1cnn(CC2CCN(c3cc(C(C)C)nc4ccnn34)CC2)c1	21.2%
CCN1CC2(CC1=O)CN(C(=O)C(C)C)CCN(S(=O)(=O)CC)C2 (centres undefined)	52.3%
Cc1nccn1CC1CCN(C(=O)c2ccccc2)CC1	67.4%
CN1[C@H](Cn2cncn2)C[C@@H]2CN(Cc3ccsc3)CC[C@@H]21	54.8%
CC(C)CC(=O)N1CCC2(CC1)COCCN2Cc1ccc(F)cc1	56.7%
NC(=O)C1CN(C(=O)Nc2ccccc2OCC(F)(F)F)CCO1 (centres undefined)	31.2%
COc1ccc(Br)c(C(=O)NC(CC(=O)O)c2cccs2)c1 (centres undefined)	33.8%
CCn1ccnc1CN1CCCN(C(=O)c2csc(C)n2)CC1	-1.55%
Cc1ccc(S(=O)(=O)NC(=O)c2cccc3c2OCCO3)c(C)c1	23.7%
CCOCCC1(CNC(=O)c2ccc(C)nc2)CCCC1	-30.6%
FC(F)(F)c1cccc(CNc2nccc(C(F)(F)F)n2)c1	-24.2%
Cc1cnn(C2CCCN(C(=O)Cc3ccc4c(c3)CCO4)C2)c1 (centres undefined)	31.8%
CCOCC(O)CN1CCN(C(=O)C2CCCC2)CC1 (centres undefined)	-19.4%
CC(C)(C)Oc1ccccc1CNC(=O)C1CCCOC1 (centres undefined)	29.8%
CCOc1ccc2oc(-c3cn(C)nc3C)c(O)c(=O)c2c1	25.9%
CS(=O)(=O)c1ccccc1NCc1ccc(Cn2ccnc2)cc1	52%
CC(C)CN1C[C@@H]2C[C@H](C(=O)NC3CCC3)[C@H](C1)O2	31.5%
OC1(CNc2cc(C(F)(F)F)nc3ccccc23)CCOCC1	-32.3%
Fc1cccc(O[C@@H]2C[C@H]3CN(Cc4ccncc4)CCN3C2)c1	90.7%
COCc1nn(C(C)C)c2c1CCN(Cc1ccoc1)C2	-76.7%
Clc1ccc(C(CNCc2cccnc2)n2cccn2)cc1 (centres undefined)	-4.56%
O=C(C1NCCc2[nH]cnc21)N1CCC2(CC1)CNc1ccccc12 (centres undefined)	-15.8%
CCOC(=O)N1CCN(C(=O)c2cc(-c3ccc(Cl)cc3Cl)on2)CC1	-6.91%
